Conditions in all cases: primary human HUVEC with PBMC; actives raise or lower the signal
The nature of assay [1]: BSK_LPS_PGE2: BioMAP Diversity Plus: LPS Assay for Prostaglandin E2 (PGE2) Biomarker Activity (AID 2283082).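 For AC50: secreted prostaglandin E2 measured by ELISA in LPS-stimulated co-culture.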 The method in brief:
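PGE2 release measured by ELISA in an LPS-activated co-culture of human umbilical vein endothelial cells and peripheral blood mononuclear cells, read at 24 h post-dosing. DMSO served as baseline for bidirectional curve fitting.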

Read-out in assay [2]: Macrophage colony-stimulating factor (MCSF), CSF1 (gene 1435)
Description: BSK_LPS_MCSF: BioMAP Diversity Plus: LPS Assay for Macrophage colony-stimulating factor (MCSF) Biomarker Activity (AID 2283083). The method in brief:
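ELISA readout of M-CSF after 24 h compound exposure in a human endothelial/PBMC co-culture. Activity, in either direction, is fitted relative to DMSO vehicle.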

Read-out in assay [3]: Tissue Factor, F3 (gene 2152)
Description: BSK_LPS_TissueFactor: BioMAP Diversity Plus: LPS Assay for Tissue Factor Biomarker Activity (AID 2283084). The method in brief: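 ELISA signal for cell-surface Tissue Factor (CD142) was read 24 h after compound dosing of an LPS-stimulated human endothelial–PBMC primary co-culture. Gain or loss of signal was scored relative to DMSO.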

Read-out in assay [4]: Tumor necrosis factor (Homo sapiens) (UniProt P01375)
Description: BSK_LPS_TNFa: BioMAP Diversity Plus: LPS Assay for Tumour Necrosis Factor alpha (TNFa) Biomarker Activity (AID 2283085).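 For AC50: TNFa protein level quantified by ELISA in the co-culture.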 The method in brief: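 TNFa was quantified by ELISA in LPS-activated co-cultures of human endothelial cells and PBMC, 24 h post-dosing. Both increases and decreases versus DMSO were fitted.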

Read-out in assay [5]: Vascular cell adhesion molecule 1 (VCAM1), VCAM1 (gene 7412)
Description: BSK_LPS_VCAM1: BioMAP Diversity Plus: LPS Assay for Vascular cell adhesion molecule 1 (VCAM1) Biomarker Activity (AID 2283086). The method in brief: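 VCAM-1 quantified by ELISA in an LPS-activated co-culture of human endothelial cells and peripheral blood mononuclear cells, read 24 h post-treatment. Fitted in both directions versus DMSO; parallel SRB staining flags overt cytotoxicity.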

Read-out in a further assay: CD38, CD38 (gene 952)
Description: BSK_SAg_CD38: BioMAP Diversity Plus: SAg Assay for CD38 Biomarker Activity (AID 2283087). The method in brief:
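CD38 quantified by ELISA (fluorescence) in a superantigen-activated endothelial cell–PBMC co-culture at 24 h post-dose. Activity fitted in both directions relative to DMSO; parallel SRB and Alamar Blue cytotoxicity read-outs.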

Read-out in the next assay: CD69, CD69 (gene 969)
Description: BSK_SAg_CD69: BioMAP Diversity Plus: SAg Assay for CD69 Biomarker Activity (AID 2283089).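 For AC50: cell surface CD69 protein quantified by ELISA with fluorescence detection.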 The method in brief:
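Primary human vascular co-culture (umbilical vein endothelium with peripheral blood mononuclear cells) exposed to test chemical for 24 h. CD69 levels quantified by fluorescence ELISA; DMSO served as negative control for bidirectional fitting.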

Read-out in assay [6]: Monocyte Chemoattractant Protein-1 (MCP1), CCL2 (gene 6347)
Description: BSK_SAg_MCP1: BioMAP Diversity Plus: SAg Assay for Monocyte Chemoattractant Protein-1 (MCP1) Biomarker Activity (AID 2283090). The gist of the method:
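Values derive from bidirectional fitting of ELISA-measured MCP1 against DMSO controls. Readings were taken 24 h after dosing human vascular endothelial cells co-cultured with peripheral blood mononuclear cells under superantigen stimulation.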

Read-out in assay [7]: E-selectin (Homo sapiens) (UniProt P16581)
In words: BSK_SAg_Eselectin: BioMAP Diversity Plus: SAg Assay for Eselectin Biomarker Activity (AID 2283091). The method in brief:
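Co-culture: HUVEC + PBMC. Dose compound; 24 h. ELISA for E-selectin. Bidirectional fit vs DMSO.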

Read-out in the next assay: CD40, CD40 (gene 958)
In words: BSK_SAg_CD40: BioMAP Diversity Plus: SAg Assay for CD40 Biomarker Activity (AID 2283088). The method in brief: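 Compounds were dosed onto a human primary endothelial–PBMC co-culture, and after 24 h CD40 was quantified by ELISA using a fluorescence signal. Activity in either direction was fitted relative to DMSO.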

Calls of active or inactive are those of the source. Rule for the calls: active = hit-call score of the fitted dose curve at least 0.9, where 1 is the maximum; inactive = score below 0.9.

Chain of E-selectin (Homo sapiens) (P16581 whole entry, looked up): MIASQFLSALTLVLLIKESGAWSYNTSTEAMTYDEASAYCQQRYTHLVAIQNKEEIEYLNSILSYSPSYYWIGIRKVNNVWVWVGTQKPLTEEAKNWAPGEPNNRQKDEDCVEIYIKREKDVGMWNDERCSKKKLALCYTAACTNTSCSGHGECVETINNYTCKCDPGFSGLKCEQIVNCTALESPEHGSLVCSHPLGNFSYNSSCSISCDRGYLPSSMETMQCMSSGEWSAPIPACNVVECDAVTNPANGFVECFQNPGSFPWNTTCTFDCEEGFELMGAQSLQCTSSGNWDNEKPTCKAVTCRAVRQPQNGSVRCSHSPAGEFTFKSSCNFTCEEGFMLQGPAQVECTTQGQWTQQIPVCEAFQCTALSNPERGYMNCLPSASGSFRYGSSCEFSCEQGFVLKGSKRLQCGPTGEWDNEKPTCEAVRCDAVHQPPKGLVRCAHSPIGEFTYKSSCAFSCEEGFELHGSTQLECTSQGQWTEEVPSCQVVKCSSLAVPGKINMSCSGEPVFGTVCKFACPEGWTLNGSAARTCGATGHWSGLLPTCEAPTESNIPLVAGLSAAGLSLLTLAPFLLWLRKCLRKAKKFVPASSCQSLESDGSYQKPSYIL
Chain of Tumor necrosis factor (Homo sapiens) (P01375 whole entry, looked up): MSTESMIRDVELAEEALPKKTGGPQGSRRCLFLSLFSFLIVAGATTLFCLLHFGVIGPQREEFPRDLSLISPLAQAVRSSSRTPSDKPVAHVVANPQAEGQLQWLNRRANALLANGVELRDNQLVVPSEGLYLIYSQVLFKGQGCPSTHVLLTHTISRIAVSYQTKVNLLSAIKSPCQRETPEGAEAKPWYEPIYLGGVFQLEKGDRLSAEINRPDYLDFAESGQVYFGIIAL

Broadly, the AC50 is the concentration at which the activity in the assay is half-maximal. With `O=C(N[C@@H](c1ccccc1)[C@@H]1CCCCN1)c1cccc(C(F)(F)F)c1Cl`, the AC50 in [1] was 4.91 µM (active); in assay [5] it was 20 µM (active); with CD38, CD38 (gene 952), 20 µM (active); in the assay with CD69, CD69 (gene 969), 20 µM (active); in assay [6], 23.4 µM (active); in assay [7] it was 12.3 µM (active). The outcome in assay [2], in assay [3] and in [4] was inactive.

For `CC(C)c1cccc(C(C)C)c1`, the outcome is “inactive” in assay [1]; “inactive” in assay [2]; “inactive” in [3]; “inactive” in assay [4]; “inactive” in assay [5]; “inactive” with CD38, CD38 (gene 952). The outcome with CD69, CD69 (gene 969) was “inactive”; in assay [6], “inactive”; in assay [7] it was “inactive”.

For the molecule `CCc1cc(C2=C(C(=O)O)N(c3ccccc3C(F)(F)F)S(=O)(=O)c3ccccc32)cc2c1OCO2`, the outcome is “inactive” in assay [1]; “inactive” in [2]; “inactive” in assay [3]; “inactive” in [4]; “inactive” in the assay with CD40, CD40 (gene 958); “inactive” in assay [6]. The outcome in assay [7] was inactive. Besides, the concentration at half-maximal activity (AC50) with CD38, CD38 (gene 952) was 19.8 µM (active); with CD69, CD69 (gene 969), 11.1 µM (active).

As for `CCOCCOCCO`, the outcome is “inactive” in assay [1]; “inactive” in assay [2]; “inactive” in assay [3]; “inactive” in assay [4]; “inactive” in the assay with CD38, CD38 (gene 952); “inactive” with CD40, CD40 (gene 958). The outcome in the assay with CD69, CD69 (gene 969) was “inactive”; in [6] it was “inactive”; in assay [7] it was “inactive”.

As for `O=C(NS(=O)(=O)/C=C/c1cccs1)c1ccc(F)cc1Br`, the outcome in assay [1] is “inactive”; in assay [2], “inactive”; in [3], “inactive”; in assay [4], “inactive”; in assay [5] it was “inactive”; with CD38, CD38 (gene 952), “inactive”. Also, the outcome with CD69, CD69 (gene 969) was “inactive”; in assay [6], “inactive”; in [7], “inactive”.

Regarding `Oc1ccccc1O`, the half-maximal activity concentration (AC50) was 14.4 µM (active) in [1]; 3.92 µM (active) in assay [2]; 4.21 µM (active) with CD40, CD40 (gene 958); 5.69 µM (active) in the assay with CD69, CD69 (gene 969). Also, the outcome was “inactive” in [3]; “inactive” in assay [4]; “inactive” in the assay with CD38, CD38 (gene 952); “inactive” in assay [6]; “inactive” in [7].

Turning to `CCCCCCCCCCCCCCOS(=O)(=O)O`, the outcome in [1] is “inactive”; in assay [2] it was “inactive”; in [3], “inactive”; in assay [4], “inactive”; in the assay with CD40, CD40 (gene 958) it was “inactive”; in the assay with CD69, CD69 (gene 969), “inactive”. The outcome in assay [6] and in [7] was inactive. The half-maximal activity concentration (AC50) with CD38, CD38 (gene 952) is 20 µM (active).

As to `O=NO`, the outcome in assay [1] is “inactive”; in assay [2] it was “inactive”; in assay [3], “inactive”; in [4] it was “inactive”; in assay [5] it was “inactive”; with CD38, CD38 (gene 952), “inactive”. The outcome with CD69, CD69 (gene 969) was “inactive”; in assay [6], “inactive”; in assay [7], “inactive”.

`COC(=O)[C@H]1[C@H]2C[C@@H]3c4[nH]c5cc(OC)ccc5c4CCN3C[C@H]2C[C@@H](OC(=O)c2cc(OC)c(OC)c(OC)c2)[C@@H]1OC`: the result in [1] and in assay [7] was inactive. Moreover, the AC50 in assay [2] is 21.2 µM (active); in [3], 7.64 µM (active); in assay [4], 28.7 µM (active); in [5] it was 12 µM (active); in the assay with CD38, CD38 (gene 952), 25.7 µM (active); in assay [6] it was 22.6 µM (active).

For `Cc1c(C)c2c(c(C)c1O)CCC(C)(COc1ccc(CC3SC(=O)NC3=O)cc1)O2` (stereo not drawn), the AC50 in assay [1] is 32.5 µM (active); in [2], 31.6 µM (active); in assay [3], 34.8 µM (active); in [4], 31.6 µM (active); in assay [5], 30.5 µM (active); with CD38, CD38 (gene 952), 24.9 µM (active). In addition, the AC50 with CD69, CD69 (gene 969) is 21.5 µM (active); in assay [6], 32.6 µM (active); in assay [7], 31.9 µM (active).

On to `CCCC(=O)O`, for which the outcome in assay [1] was “inactive”; in assay [2], “inactive”; in assay [3], “inactive”; in assay [4], “inactive”; in assay [5], “inactive”; in the assay with CD38, CD38 (gene 952), “inactive”. Moreover, the outcome was “inactive” with CD69, CD69 (gene 969); “inactive” in assay [6]; “inactive” in assay [7].

The values above are taken from PubChem BioAssay (EPA / NIEHS).
